These results are taken from PubChem BioAssay (NCI).

Assay [1] in a line: NCI Yeast Anticancer Drug Screen. Data for the rad50 strain (AID 155).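 Further: 0% = growth of vehicle-only cultures of the same strain.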 The settings on record: S. cerevisiae rad50 strain growth inhibition, stronger effect = higher value. In outline:
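Yeast carrying a defined DNA repair defect were exposed to test compounds, and growth was compared with vehicle-treated controls to give percent inhibition.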

The nature of assay [2]: NCI Yeast Anticancer Drug Screen. Data for the mec2-1 strain (AID 157). The settings on record: S. cerevisiae mec2-1 strain, stronger effect = higher value. In outline:
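mec2-1 yeast strain, carrying an alteration in DNA damage repair or cell cycle control, was exposed to compounds; growth inhibition was measured relative to vehicle-treated controls.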

A short description of assay [3]: NCI Yeast Anticancer Drug Screen. Data for the sgs1 mgt1 strain (AID 161).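 Further: 0% = growth of cultures given vehicle only.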 The note with it: S. cerevisiae sgs1 mgt1 strain, stronger effect = higher value. In outline:
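Compounds are added to genetically altered yeast, and growth is compared with cultures given vehicle alone to give percent inhibition.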

A short description of assay [4]: NCI Yeast Anticancer Drug Screen. Data for the cln2 rad14 strain (AID 165).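 Further: 0% = growth equal to vehicle treated cultures.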 The note with it: S. cerevisiae cln2 rad14 strain, stronger effect = higher value. In outline: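 Yeast carrying cln2 and rad14 alterations (cell cycle control and DNA damage repair) were exposed to compounds. Growth inhibition was measured against vehicle-treated controls.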
A short description of assay [5]: NCI Yeast Anticancer Drug Screen. Data for the bub3 strain (AID 167). The note with it: S. cerevisiae bub3 mutant strain, stronger effect = higher value. In outline:
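Compounds were applied to a genetically altered yeast strain carrying a cell-cycle control defect. Growth inhibition was scored against vehicle-treated controls.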

A short description of assay [6]: NCI Yeast Anticancer Drug Screen. Data for the mlh1 rad18 strain (AID 175). The note with it: S. cerevisiae mlh1 rad18 strain growth inhibition, stronger effect = higher value. In outline: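 Growth inhibition of the yeast strain was measured after compound exposure and expressed relative to vehicle-treated controls. The strain carries defined defects in DNA damage repair.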

The mark [7] stands for this setting: at 5.0 µM (retest, dose inferred, filed as 0.5).
Where [8] appears, read: at 50.0 µM (retest, dose inferred, filed as 5.0).

SMILES strings stand for the structures. This is part of a sample that, as a whole, favours compounds with a hit. Of some 79,000 tested, about 15% had one in any assay. Unmarked numbers belong to inactive results. The source made the active and inactive calls. No stated cut-off is given here; in the data, active means growth inhibition above about 70%; inactive means the rest.

As to `CCCCOc1ccc(NC(=S)Nc2ccc(OCCN(CC)CC)cc2)cc1`, the growth inhibition in assay [1] (setting [7]) is -4%; in assay [1] (setting [8]), 45%; in assay [1] (at 50.0 µM), 63.6%; in assay [2] (setting [7]), 28%; in assay [2] (setting [8]), 70% (active); in assay [2] (at 50.0 µM) it was 39.1%. Also, the growth inhibition is 21% in assay [3] (setting [7]); 67% in assay [3] (setting [8]); 83.8% (active) in assay [3] (at 50.0 µM); 4% in assay [4] (setting [7]); 35% in assay [4] (setting [8]); 80.8% (active) in assay [4] (at 50.0 µM). Besides, the growth inhibition in assay [5] (setting [7]) is 3%; in assay [5] (setting [8]) it was 54%; in assay [5] (at 50.0 µM) it was 71% (active); in assay [6] (setting [7]), 35%; in assay [6] (setting [8]), 71% (active); in assay [6] (at 50.0 µM), 79.2% (active).
On to `CC[O-].CC[O-].[O-]c1ccccc1C=Nc1ccccc1.[O-]c1ccccc1C=Nc1ccccc1.[Ti+4]`, for which the growth inhibition in assay [1] (setting [7]) is 23%; in assay [1] (setting [8]) it was 23%; in assay [1] (at 50.0 µM) it was 50.5%; in assay [2] (setting [7]), 22%; in assay [2] (setting [8]) it was 22%; in assay [2] (at 50.0 µM), 14.8%. The growth inhibition was 12% in assay [3] (setting [7]); 12% in assay [3] (setting [8]); 19.8% in assay [3] (at 50.0 µM); 13% in assay [4] (setting [7]); 13% in assay [4] (setting [8]); 29.9% in assay [4] (at 50.0 µM). Also, the growth inhibition in assay [5] (setting [7]) was 12%; in assay [5] (setting [8]) it was 12%; in assay [5] (at 50.0 µM) it was 19.9%; in assay [6] (setting [7]), 23%; in assay [6] (setting [8]) it was 23%; in assay [6] (at 50.0 µM), 19.9%.
For the compound `CCOC(=O)CNC(=O)CNC(=O)CNC(c1ccccc1)(c1ccccc1)c1ccccc1`, the growth inhibition was -8% in assay [1] (setting [7]); 56% in assay [1] (setting [8]); 66.5% in assay [1] (at 50.0 µM); 41% in assay [2] (setting [7]); 69% in assay [2] (setting [8]); 60.3% in assay [2] (at 50.0 µM). Besides, the growth inhibition in assay [3] (setting [7]) is -13%; in assay [3] (setting [8]), 81% (active); in assay [3] (at 50.0 µM) it was 55.1%; in assay [4] (setting [7]), -10%; in assay [4] (setting [8]), 26%; in assay [4] (at 50.0 µM), 68.8%. In addition, the growth inhibition in assay [5] (setting [7]) was -1%; in assay [5] (setting [8]), 61%; in assay [5] (at 50.0 µM), 38.4%; in assay [6] (setting [7]), 15%; in assay [6] (setting [8]), 83% (active); in assay [6] (at 50.0 µM), 63.7%.
For `CC[Si](CC)(CC)c1ccc(CCNCCS)s1`, the growth inhibition was -1% in assay [1] (setting [7]); 96% (active) in assay [1] (setting [8]); 97.4% (active) in assay [1] (at 50.0 µM); 32% in assay [2] (setting [7]); 99% (active) in assay [2] (setting [8]); 98.7% (active) in assay [2] (at 50.0 µM). In addition, the growth inhibition in assay [3] (setting [7]) was 52%; in assay [3] (setting [8]) it was 98% (active); in assay [3] (at 50.0 µM) it was 98.2% (active); in assay [4] (setting [7]), 8%; in assay [4] (setting [8]), 97% (active); in assay [4] (at 50.0 µM), 98% (active). For the same compound, the growth inhibition in assay [5] (setting [7]) was 19%; in assay [5] (setting [8]), 99% (active); in assay [5] (at 50.0 µM) it was 98.4% (active); in assay [6] (setting [7]), 49%; in assay [6] (setting [8]) it was 97% (active); in assay [6] (at 50.0 µM), 98.3% (active).
Turning to `CC(C)=CCC/C(=C/CC/C(C)=C/CCc1ccoc1)C(=O)O`, the growth inhibition is -5% in assay [1] (setting [7]); 20% in assay [1] (setting [8]); 72.8% (active) in assay [1] (at 50.0 µM); 3% in assay [2] (setting [7]); 26% in assay [2] (setting [8]); 44.1% in assay [2] (at 50.0 µM). In addition, the growth inhibition in assay [3] (setting [7]) was -9%; in assay [3] (setting [8]) it was 41%; in assay [3] (at 50.0 µM), 59.4%; in assay [4] (setting [7]), 17%; in assay [4] (setting [8]) it was 73% (active); in assay [4] (at 50.0 µM) it was 42.7%. Further, the growth inhibition in assay [5] (setting [7]) was -9%; in assay [5] (setting [8]), 64%; in assay [5] (at 50.0 µM) it was 53%; in assay [6] (setting [7]), 2%; in assay [6] (setting [8]), 35%; in assay [6] (at 50.0 µM) it was 62.3%.
As to `CCCCCCCC/C=C\CCCCCCCC(=O)O` (tested in a mixture with another compound), the growth inhibition in assay [1] (setting [7]) was 4%; in assay [1] (setting [8]), 97% (active); in assay [1] (at 50.0 µM), 96.2% (active); in assay [2] (setting [7]), -1%; in assay [2] (setting [8]) it was 100% (active); in assay [2] (at 50.0 µM), 99.3% (active). Also, the growth inhibition is 3% in assay [3] (setting [7]); 98% (active) in assay [3] (setting [8]); 89.7% (active) in assay [3] (at 50.0 µM); 2% in assay [4] (setting [7]); 96% (active) in assay [4] (setting [8]); -53.9% in assay [4] (at 50.0 µM). For the same compound, the growth inhibition was -2% in assay [5] (setting [7]); 99% (active) in assay [5] (setting [8]); 95.3% (active) in assay [5] (at 50.0 µM); 0% in assay [6] (setting [7]); 96% (active) in assay [6] (setting [8]); 97.1% (active) in assay [6] (at 50.0 µM).
Take `COc1cccc2c1[n+]([O-])c1cccc(O)c1[n+]2[O-]`: the growth inhibition in assay [1] (setting [7]) was 98% (active); in assay [1] (setting [8]), 99% (active); in assay [1] (at 50.0 µM), 91.4% (active); in assay [2] (setting [7]) it was 99% (active); in assay [2] (setting [8]) it was 100% (active); in assay [2] (at 50.0 µM), 90.4% (active). Also, the growth inhibition in assay [3] (setting [7]) is 100% (active); in assay [3] (setting [8]) it was 100% (active); in assay [3] (at 50.0 µM), 87.5% (active); in assay [4] (setting [7]) it was 93% (active); in assay [4] (setting [8]), 99% (active); in assay [4] (at 50.0 µM), 88.4% (active). Besides, the growth inhibition in assay [5] (setting [7]) is 99% (active); in assay [5] (setting [8]), 100% (active); in assay [5] (at 50.0 µM), 84.2% (active); in assay [6] (setting [7]), 97% (active); in assay [6] (setting [8]) it was 99% (active); in assay [6] (at 50.0 µM), 91.7% (active).
As to `O=C1C=C(c2ccccc2)O/C1=C/C(=O)c1ccc(Cl)cc1`, the growth inhibition in assay [1] (setting [7]) was 32%; in assay [1] (setting [8]), 32%; in assay [1] (at 50.0 µM), 53.3%; in assay [2] (setting [7]), 32%; in assay [2] (setting [8]) it was 32%; in assay [2] (at 50.0 µM), 65.2%. Moreover, the growth inhibition is 40% in assay [3] (setting [7]); 40% in assay [3] (setting [8]); 79% (active) in assay [3] (at 50.0 µM); 11% in assay [4] (setting [7]); 11% in assay [4] (setting [8]); 39.6% in assay [4] (at 50.0 µM). The growth inhibition is 16% in assay [5] (setting [7]); 16% in assay [5] (setting [8]); 65% in assay [5] (at 50.0 µM); 32% in assay [6] (setting [7]); 32% in assay [6] (setting [8]); 52.9% in assay [6] (at 50.0 µM).
For `O=C(Nc1ccc(C2=NCCN2)cc1)c1ccc(C(=O)Nc2ccc(C3=NCCN3)cc2)c(Cl)c1`, the growth inhibition in assay [1] (setting [7]) is 42%; in assay [1] (setting [8]), 97% (active); in assay [1] (at 50.0 µM) it was 51.2%; in assay [2] (setting [7]), 25%; in assay [2] (setting [8]) it was 98% (active); in assay [2] (at 50.0 µM), 78.7% (active). Also, the growth inhibition in assay [3] (setting [7]) is 57%; in assay [3] (setting [8]), 99% (active); in assay [3] (at 50.0 µM), 76% (active); in assay [4] (setting [7]), 43%; in assay [4] (setting [8]), 96% (active); in assay [4] (at 50.0 µM), 80% (active). For the same compound, the growth inhibition was 54% in assay [5] (setting [7]); 98% (active) in assay [5] (setting [8]); 68.5% in assay [5] (at 50.0 µM); 35% in assay [6] (setting [7]); 95% (active) in assay [6] (setting [8]); 87.8% (active) in assay [6] (at 50.0 µM).
